The values that follow come from PubChem BioAssay AID624167 (Sanford-Burnham Center for Chemical Genomics, 2012).

Structures are written as SMILES.

The nature of the assay: Peg3 promoter luciferase inhibitors, potency, dose response, cell-based, HeLa, CREF/GAPDH counter-screen panel (AID 624167). As to conditions: CREF/GAPDH counter-screens; run 2, dose range 1, at 100 µM (top of the series). In general terms: Counterscreens check selectivity or assay interference.
`CCCC(=O)NC(c1ccc(C)cc1)c1ccc2cccnc2c1O` (configuration not stated): the inhibition is 57.9%. Then `CN(C)S(=O)(=O)c1ccc(-c2csc(N/N=C/c3ccc(O)cc3)n2)cc1`, with 91.1%. `COc1cccc2c1C(=O)c1c(O)c3c(c(O)c1C2=O)CC(O)(C(C)=NNC(=O)c1ccc(Cl)c(Cl)c1)CC3OC1CC(N)C(O)C(C)O1` (configuration not stated): the inhibition was found to be 99.4%.

Regarding `CCc1ccc(/C=C2\SC(=S)N(CCCC(=O)NC3=NCCS3)C2=O)cc1`, the inhibition was 72.9%. Regarding `CCSc1nc2ccccc2n1C(=O)/C=C\c1ccc(OC)c(OC)c1`, the inhibition came out at 81.2%. The figure for `Cc1ccc(C)c(S(=O)(=O)N2CCN(c3ncnc4sccc34)CC2)c1` is 61.2%; for `CC(C)(C)c1ccc(Oc2ccc(N)cc2)cc1` it is 95.6%. Regarding `COc1cccc(OC)c1C(=O)Nc1cc(C)nn1-c1nc2ccccc2[nH]1`, the inhibition was 54.4%. Regarding `CS(=O)(=O)Nc1cccc(NC(=O)C2Cc3c(-c4ccccc4)ccnc3O2)c1` (configuration not stated), the inhibition stood at 54.2%.

As for `COc1cccc(/C=N/NC(=O)c2c(C)nc3ccc(Cl)cn23)c1O`, the inhibition was -51.4%. `O=C(COc1ccc2c(c1)CCC2)Nc1ccccn1`: the inhibition turned out to be 94.9%. Regarding `CCCn1nc(C(=O)Nc2nc(-c3ccccn3)cs2)c2ccccc2c1=O`, the inhibition turned out to be 37.9%. Turning to `O=C(NNC(=O)c1cccnc1SCc1cccc([N+](=O)[O-])c1)c1ccccn1`, the inhibition is -38.1%. Regarding `CCC(C)Cn1c(O)cc2nn(-c3nc4ccccc4s3)c(=O)c-2c1C` (configuration not stated), the inhibition was 95.7%. The figure for `COc1ccc(Nc2ncnc3ccc(Br)cc23)c(OC)c1` is 93.7%; for `CCCC(=O)NC(c1ccc(OC)cc1)c1ccc2cccnc2c1O` (configuration not stated) it is 69%. On to `Cc1ccc(/C=C2\SC(=S)N(CCCC(=O)NNC(=O)c3ccccc3O)C2=O)cc1`, for which the inhibition was 69.2%.

A word on the inhibition: it is the drop in the measured response relative to a control, in per cent.
